Experimental data taken from PubChem BioAssay (NCATS).
Inconclusive results are not listed. Calls of active or inactive are those of the source. Unless noted, calls follow the shape of the dose curve; as a rule, active = well fitted curve in either direction with a large enough effect (not every such curve was filed as active); inconclusive = small, poorly fitted or top-dose-only effect, or another doubt; inactive = flat fitted curve, though single readings scatter.

What was measured:
[1] = target: Lysosomal acid glucosylceramidase (Homo sapiens) (UniProt P04062); assay: Glucocerebrosidase-p2 (AID 348; in the data active = potency below about 10 µM; also: potency is read from the fitted curve at half-maximal effect); conditions: purified GBA, blue fluorogenic substrate, 40 min
Procedure, shortened: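 Compounds titrated from 0.6 nM upwards against 0.2 nM enzyme in pH 5.9 citric acid/KH2PO4, taurocholate, tween-20; blue fluorogenic substrate 80 uM, 40 min room temperature, stopped and read Ex 365/Em 440 for AC50.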

[2] = AP1 Signaling Pathway (AID 357); conditions: ME-180 AP-1-bla reporter, EGF-induced, beta-lactamase ratio, 5 h; at 7.69 µM (top of the series) unless noted;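 also: ME-180 reporter cells stimulated with EGF at its EC50 level; % is scaled to controls: 0 for no effect and ±100 for the full control effect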
Procedure, shortened: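 Read-out was the 460nm/530nm emission ratio (excitation 405nm) after CCF4 loading for 2.5 hours at room temperature. Cells carried an AP-1-driven beta-lactamase reporter, were stimulated with EC50 EGF plus compound for 5 hours, and AC50 values came from titrations.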

[3] = target: Cytochrome P450 1A2 (Homo sapiens) (UniProt P05177); assay: p450-cyp1a2 (AID 410; calls by dose curve; also: potency is read from the fitted curve at half-maximal effect;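 as to activity change, negative = inhibition: -100% = full effect of reference inhibitor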); conditions: recombinant CYP1A2, luciferin-ME demethylation, luminescence; series mostly up to 11.4 µM
Procedure, shortened: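 20nM CYP1A2 with 100uM Luciferin-ME (at Km) in 100mM KPO4; compound preincubated 10 min, NADPH regeneration added, 60 min at room temperature. Luciferin quantified by luminescence after detection reagent; normalized to 57 uM furafylline.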

[4] = NFAT Signaling Pathway (AID 444); conditions: Jurkat NFAT-bla M1, carbachol, beta-lactamase ratio, 5 h; at 7.69 µM (top of the series) unless noted;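 also: carbachol stimulus at about its EC50 of 1 µM final; % is scaled to controls: 0 for no effect and ±100 for the full control effect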
Procedure, shortened: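 Jurkat cells with NFAT-driven β-lactamase reporter and co-expressed M1 receptor, stimulated with carbachol (final 1 uM, ~EC50), compound titration, 5 h at 37 °C. CCF4 loaded 1 h at RT; 460/530 nm ratio gave %activity and AC50.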

[5] = target: Glucocorticoid receptor (Homo sapiens) (UniProt P04150); assay: GR-GFP Redistribution (AID 450;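 active = compounds whose dose series gives a full or clear partial fitted curve of increased nuclear translocation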; also: potency is read from the fitted curve at half-maximal effect); conditions: U2OS GR-GFP nuclear translocation, laser cytometry, 2 h
[6] = target: Glucocorticoid receptor (Homo sapiens) (UniProt P04150); assay: GR-EFC Redistribution (AID 451; calls by dose curve; also: potency is read from the fitted curve at half-maximal effect); conditions: CHO-K1 GR-EFC translocation, beta-gal luminescence, 2 h
Procedure, shortened: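 CHO-K1 cells expressing nuclear EA and GR-ED fragments of b-gal; compounds titrated up to 46 uM final, 2 h at 37 C. GR nuclear translocation read as complemented b-gal luminescence after 1 h RT detection.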

[7] = target: Mitogen-activated protein kinase 10 (Mus musculus) (UniProt Q61831); assay: JNK3 AlphaScreen Assay (AID 530); conditions: JNK3 lysate, c-Jun phosphorylation; series mostly up to 11.4 µM;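 also: kinase came from lysate of stimulated human HepG2 cells; signal reports phosphorylation of biotinylated GST-cJun 1-79 at Ser73 with 10 µM ATP; % is scaled to controls: 0 for no effect and ±100 for the full control effect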
Procedure, shortened: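 Pre-activated (IL-1β/TNFα) JNK3 in HepG2 lysates phosphorylates biotin-GST-cJun(1-79), 10 uM ATP; anti-phospho-cJun(Ser73) AlphaScreen read at room temperature, pH 7.6 Tris buffer. Compounds pre-incubated 15 min as titrations.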

[8] = target: 3',5'-cyclic-AMP phosphodiesterase 4B (Homo sapiens) (UniProt Q07343); assay: qHTS Assay for Inhibitors of PDE-IV (AID 607; active = well fitted activation curve with a large enough effect in the main read-out, with a control signal flat, not every such curve was filed as active; also: % of control where 0% means no effect); conditions: HEK293 ACTOne CNG channel cells, membrane potential fluorescence; series mostly up to 22.9 µM
Procedure, shortened: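 ACTOne HEK293 cells carry a modified cAMP-gated CNG channel and express endogenous PDE4; plated 1000 cells/well, compounds up to 22.9 uM final. Membrane-potential dye fluorescence (ex 535/em 590) was read; parental cells received 10 uM forskolin + 100 uM RO 20-1724.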

[9] = target: Cytochrome P450 3A4 (Homo sapiens) (UniProt P08684); assay: qHTS Assay for Activators of Cytochrome P450 3A4 (AID 885; active = well fitted curve in the direction sought with a large enough effect; an effect the other way counts as inactive or inconclusive; also: nearly all actives have a fitted effect of over 65% in size); conditions: recombinant CYP3A4, Luciferin-PPXE luminescence, 60 min; series mostly up to 11.4 µM
Procedure, shortened: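 20nM CYP3A4 + 25uM Luciferin-PPXE (=KM), 200mM KPO4; cpd 10 min RT; NADPH regen, 60 min RT; stop w/ detection buffer, 20 min; luminescence. Normalized to 57 uM ketoconazole.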

[10] = target: Cytochrome P450 2C19 (Homo sapiens) (UniProt P33261); assay: qHTS Assay for Inhibitors and Substrates of Cytochrome P450 2C19 (AID 899; active = well fitted curve in the direction sought with a large enough effect; an effect the other way counts as inactive or inconclusive; also: nearly all actives have a fitted effect of over 60% in size; also: potency is read from the fitted curve at half-maximal effect); conditions: recombinant CYP2C19, luciferin-H EGE luminescence; series mostly up to 11.4 µM
Procedure, shortened: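 5 nM human CYP2C19 with 10uM Luciferin-H EGE (at KM) in 50mM KPO4, compound preincubated 10 min at 37C, then NADPH regeneration for 60 min at 37C. Luciferin read by luminescence after detection reagent; normalized to 57uM ketoconazole as full inhibition.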

[11] = target: Cytochrome P450 3A4 (Homo sapiens) (UniProt P08684); assay: qHTS Assay for Inhibitors and Substrates of Cytochrome P450 3A4 (AID 884; active = well fitted curve in the direction sought with a large enough effect; an effect the other way counts as inactive or inconclusive; also: potency is read from the fitted curve at half-maximal effect; nearly all actives have a fitted effect of over 50% in size); conditions: recombinant CYP3A4, Luciferin-PPXE luminescence; series mostly up to 57.1 µM
Procedure, shortened: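 20 nM human CYP3A4 with 25 uM Luciferin-PPXE (at KM) in 200 mM KPO4, preincubated 10 min with compound; NADPH regeneration started a 60 min RT reaction. Luciferin detected by luminescence, normalized to 57 uM ketoconazole as full inhibition.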

[12] = target: Cytochrome P450 2C9 (Homo sapiens) (UniProt P11712); assay: qHTS Assay for Inhibitors and Substrates of Cytochrome P450 2C9 (AID 883; active = well fitted curve in the direction sought with a large enough effect; an effect the other way counts as inactive or inconclusive; also: potency is read from the fitted curve at half-maximal effect; nearly all actives have a fitted effect of over 60% in size); conditions: recombinant CYP2C9, luciferin-H luminescence, 60 min; series mostly up to 11.4 µM
Procedure, shortened: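 Human CYP2C9 (10nM) with Luciferin-H at 100uM (its KM) in 25mM KPO4; compound preincubated 10 min at 37C, then NADPH regeneration for 60 min at 37C. Luciferin read by luminescence after detection reagent; normalized to 57uM sulphaphenazole as full inhibition.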

[13] = qHTS Assay for Identification of Small Molecule Agonists for Hypoxia Response Element Signaling Pathway (AID 914; active = well fitted activation curve with a large enough effect in the signal ratio, with a control signal flat, not every such curve was filed as active; the % refers to the signal ratio; also: % of control where 0% means no effect); conditions: ME-180 HRE-bla reporter, beta-lactamase ratio, CoCl2, 17 h; activation: active compounds read high
Procedure, shortened: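 HRE-bla ME-180 assay for agonist-like enhancement of an EC50 CoCl2 stimulus: 17 h at 37 degrees Celsius, CCF4 for 2.5 h, ratiometric 460/530 nm signal converted to %Activity and fitted to AC50.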

[14] = Stat Signaling Pathway (AID 446); conditions: ME-180 SIE beta-lactamase reporter, IL-6 stimulated, 5 h; at 7.69 µM (top of the series) unless noted;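 also: ME-180 cervical cancer cells given 40 pM IL-6 alongside compound; SIE-controlled beta-lactamase reporter measured as 460/530 nm FRET emission ratio; % is scaled to controls: 0 for no effect and ±100 for the full control effect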
Procedure, shortened: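 ME-180 SIE-bla cells; overnight plating; cpd + IL-6 40 pM, 5 h, 37 C; LiveBLAzer 2.5 h RT; 460/530 nm emission ratio. Normalized to 300 pM IL-6 and 125 nM JAK inhibitor controls.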

3',5'-cyclic-AMP phosphodiesterase 4B (Homo sapiens), sequence (Q07343 whole entry, looked up): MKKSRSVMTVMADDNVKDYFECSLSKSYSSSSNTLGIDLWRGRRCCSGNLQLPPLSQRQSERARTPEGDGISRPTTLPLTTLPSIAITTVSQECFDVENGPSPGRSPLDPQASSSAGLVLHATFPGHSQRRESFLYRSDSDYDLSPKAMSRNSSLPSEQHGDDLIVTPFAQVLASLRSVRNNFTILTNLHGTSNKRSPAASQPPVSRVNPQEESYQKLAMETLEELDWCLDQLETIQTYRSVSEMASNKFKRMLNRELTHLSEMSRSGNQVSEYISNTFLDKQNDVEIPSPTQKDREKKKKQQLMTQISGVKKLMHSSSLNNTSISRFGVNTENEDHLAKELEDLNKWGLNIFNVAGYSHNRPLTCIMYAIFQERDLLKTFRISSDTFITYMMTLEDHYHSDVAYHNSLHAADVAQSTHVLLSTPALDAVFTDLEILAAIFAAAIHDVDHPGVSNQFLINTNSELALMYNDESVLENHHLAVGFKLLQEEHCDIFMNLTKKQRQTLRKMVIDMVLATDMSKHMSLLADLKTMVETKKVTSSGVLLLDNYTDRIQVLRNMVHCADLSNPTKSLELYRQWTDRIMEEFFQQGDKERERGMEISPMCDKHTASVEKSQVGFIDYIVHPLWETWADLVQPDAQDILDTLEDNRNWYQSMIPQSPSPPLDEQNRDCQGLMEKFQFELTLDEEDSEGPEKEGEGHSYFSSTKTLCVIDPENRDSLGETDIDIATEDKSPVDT
Glucocorticoid receptor (Homo sapiens), sequence (P04150 whole entry, looked up, the tested form may be a part): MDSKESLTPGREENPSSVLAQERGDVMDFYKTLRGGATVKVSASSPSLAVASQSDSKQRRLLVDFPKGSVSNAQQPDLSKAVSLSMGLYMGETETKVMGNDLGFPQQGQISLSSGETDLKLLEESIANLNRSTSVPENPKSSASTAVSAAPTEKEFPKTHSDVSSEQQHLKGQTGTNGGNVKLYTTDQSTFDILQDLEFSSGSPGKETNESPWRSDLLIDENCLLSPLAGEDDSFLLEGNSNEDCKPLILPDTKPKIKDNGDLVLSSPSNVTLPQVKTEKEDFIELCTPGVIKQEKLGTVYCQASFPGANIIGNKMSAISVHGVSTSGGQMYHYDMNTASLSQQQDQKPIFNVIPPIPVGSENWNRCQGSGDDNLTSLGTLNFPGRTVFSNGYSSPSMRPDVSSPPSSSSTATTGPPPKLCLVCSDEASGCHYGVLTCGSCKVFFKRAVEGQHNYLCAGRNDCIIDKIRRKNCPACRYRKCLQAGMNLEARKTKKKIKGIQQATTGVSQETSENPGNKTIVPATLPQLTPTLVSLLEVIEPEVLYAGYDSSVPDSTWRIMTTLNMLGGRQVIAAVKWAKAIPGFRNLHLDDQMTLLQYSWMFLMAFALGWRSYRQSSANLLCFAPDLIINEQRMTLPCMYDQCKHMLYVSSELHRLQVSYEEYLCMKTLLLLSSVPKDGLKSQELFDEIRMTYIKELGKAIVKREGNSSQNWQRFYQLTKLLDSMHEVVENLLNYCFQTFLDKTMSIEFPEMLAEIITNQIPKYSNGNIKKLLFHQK
Lysosomal acid glucosylceramidase (Homo sapiens), sequence (P04062 whole entry, looked up): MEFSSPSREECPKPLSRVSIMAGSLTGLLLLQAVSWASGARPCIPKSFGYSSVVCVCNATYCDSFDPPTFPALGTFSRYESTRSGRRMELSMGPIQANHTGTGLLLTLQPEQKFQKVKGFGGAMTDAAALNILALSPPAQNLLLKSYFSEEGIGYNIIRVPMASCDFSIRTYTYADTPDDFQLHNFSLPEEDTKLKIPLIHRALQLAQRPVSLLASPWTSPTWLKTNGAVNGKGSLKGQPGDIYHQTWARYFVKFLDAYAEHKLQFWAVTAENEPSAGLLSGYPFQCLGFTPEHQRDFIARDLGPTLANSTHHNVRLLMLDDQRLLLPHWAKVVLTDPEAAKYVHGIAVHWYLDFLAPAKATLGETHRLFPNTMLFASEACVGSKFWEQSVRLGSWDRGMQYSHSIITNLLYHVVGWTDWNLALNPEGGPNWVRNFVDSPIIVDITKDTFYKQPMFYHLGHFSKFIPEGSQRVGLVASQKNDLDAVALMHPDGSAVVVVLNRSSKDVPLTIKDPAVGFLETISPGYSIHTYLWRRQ
Cytochrome P450 3A4 (Homo sapiens), sequence (P08684 whole entry, looked up): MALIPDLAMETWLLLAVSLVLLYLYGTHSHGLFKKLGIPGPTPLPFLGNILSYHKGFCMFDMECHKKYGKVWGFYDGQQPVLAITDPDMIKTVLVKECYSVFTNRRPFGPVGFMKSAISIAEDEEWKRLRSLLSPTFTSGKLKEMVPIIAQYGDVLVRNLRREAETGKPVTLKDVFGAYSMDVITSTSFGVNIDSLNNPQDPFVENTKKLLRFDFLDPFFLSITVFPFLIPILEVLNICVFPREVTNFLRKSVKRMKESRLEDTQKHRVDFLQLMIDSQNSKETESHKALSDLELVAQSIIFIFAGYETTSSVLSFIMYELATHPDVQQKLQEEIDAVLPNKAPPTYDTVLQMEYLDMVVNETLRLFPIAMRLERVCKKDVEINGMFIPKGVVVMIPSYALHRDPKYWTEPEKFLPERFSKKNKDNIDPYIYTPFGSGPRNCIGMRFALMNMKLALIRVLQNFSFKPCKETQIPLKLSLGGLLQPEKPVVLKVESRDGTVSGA
Cytochrome P450 2C19 (Homo sapiens), sequence (P33261 whole entry, looked up): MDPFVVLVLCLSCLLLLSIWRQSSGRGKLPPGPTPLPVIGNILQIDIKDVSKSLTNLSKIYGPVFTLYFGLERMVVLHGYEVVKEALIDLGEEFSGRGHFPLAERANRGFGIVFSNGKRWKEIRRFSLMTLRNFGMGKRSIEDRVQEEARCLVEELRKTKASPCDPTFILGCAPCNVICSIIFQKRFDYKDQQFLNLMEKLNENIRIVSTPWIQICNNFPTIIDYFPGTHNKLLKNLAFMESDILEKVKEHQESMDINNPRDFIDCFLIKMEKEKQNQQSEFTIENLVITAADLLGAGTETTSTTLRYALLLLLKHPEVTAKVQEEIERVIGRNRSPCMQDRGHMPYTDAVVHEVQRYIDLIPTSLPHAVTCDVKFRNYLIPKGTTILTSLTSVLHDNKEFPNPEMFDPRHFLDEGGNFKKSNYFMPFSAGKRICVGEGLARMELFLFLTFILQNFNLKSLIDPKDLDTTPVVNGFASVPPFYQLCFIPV
Cytochrome P450 1A2 (Homo sapiens), sequence (P05177 whole entry, looked up): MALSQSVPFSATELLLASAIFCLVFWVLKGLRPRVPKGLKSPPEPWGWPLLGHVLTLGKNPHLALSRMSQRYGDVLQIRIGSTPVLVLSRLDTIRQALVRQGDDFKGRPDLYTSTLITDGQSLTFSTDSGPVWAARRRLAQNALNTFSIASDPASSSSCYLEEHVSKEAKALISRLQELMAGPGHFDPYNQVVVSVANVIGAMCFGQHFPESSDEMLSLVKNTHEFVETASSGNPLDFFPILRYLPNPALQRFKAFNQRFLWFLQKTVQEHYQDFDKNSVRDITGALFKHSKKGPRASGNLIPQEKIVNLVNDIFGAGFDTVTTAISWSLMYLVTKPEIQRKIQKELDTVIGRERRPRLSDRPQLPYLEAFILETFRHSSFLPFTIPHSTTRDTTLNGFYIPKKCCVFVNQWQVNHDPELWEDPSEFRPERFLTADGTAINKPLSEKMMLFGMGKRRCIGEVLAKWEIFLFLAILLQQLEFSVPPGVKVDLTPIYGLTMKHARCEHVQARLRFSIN
Cytochrome P450 2C9 (Homo sapiens), sequence (P11712 whole entry, looked up): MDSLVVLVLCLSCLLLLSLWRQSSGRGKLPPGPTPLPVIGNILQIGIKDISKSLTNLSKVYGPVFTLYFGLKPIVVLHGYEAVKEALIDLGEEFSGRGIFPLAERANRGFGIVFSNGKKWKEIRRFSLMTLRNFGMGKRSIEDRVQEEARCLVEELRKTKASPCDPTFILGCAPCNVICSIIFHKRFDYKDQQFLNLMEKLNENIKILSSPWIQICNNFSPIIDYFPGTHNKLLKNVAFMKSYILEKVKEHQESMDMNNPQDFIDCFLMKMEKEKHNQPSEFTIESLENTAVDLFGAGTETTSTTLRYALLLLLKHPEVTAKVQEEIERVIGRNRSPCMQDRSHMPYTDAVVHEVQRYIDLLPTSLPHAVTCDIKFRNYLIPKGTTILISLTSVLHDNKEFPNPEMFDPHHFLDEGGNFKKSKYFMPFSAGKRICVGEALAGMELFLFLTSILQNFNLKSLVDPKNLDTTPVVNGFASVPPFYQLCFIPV

COCCn1c(=O)c(-c2ccc(OC)cc2)nc2cnc(OC)nc21
inactive: Potency [1] > 11.4 µM | activity change, negative = inhibition [2] 2.45% | activity change, negative = inhibition [4] 8.31% | Potency [5] > 9.22 µM | Potency [6] > 46 µM | Potency [7] | Potency [8] | Potency [9]
active: Potency [3] 3.16 µM

O=c1c[n+](CC[n+]2cc(=O)o[nH]2)[nH]o1
inactive: Potency [1] > 11.4 µM | activity change, negative = inhibition [2] 2.98% | activity change, negative = inhibition [4] 12.3% | Potency [5] > 46 µM | Potency [6] > 9.22 µM | Potency [7] | Potency [8]
active: Potency [3] 2.51 µM

O=C(O)c1cccc(SSc2cccc(C(=O)O)c2)c1
active: Potency [3] 5.01 µM
inactive: Potency [1] > 11.4 µM | activity change, negative = inhibition [2] 0.262% | activity change, negative = inhibition [4] 17.5% | Potency [5] > 46 µM | Potency [6] > 9.22 µM | Potency [7] | Potency [8]

CN(C)c1ccc(C(=C2C=CC(=[N+](C)C)C=C2)c2c(O)c(S(=O)(=O)O)cc3cc(S(=O)(=O)O)ccc23)cc1
active: Potency [3] 3.98 µM
inactive: Potency [1] > 11.4 µM | activity change, negative = inhibition [2] 3.1% | activity change, negative = inhibition [4] -12.3% | Potency [5] > 46 µM | Potency [6] > 9.22 µM | Potency [7] | Potency [8] | Potency [10]

Nc1nc(SC/C=C\c2ccccc2)c2[nH]cnc2n1
inactive: Potency [1] > 11.4 µM | activity change, negative = inhibition [2] 6.66% | activity change, negative = inhibition [4] 24.8% | Potency [5] > 46 µM | Potency [6] > 9.22 µM | Potency [7] | Potency [8] | Potency [9]
active: Potency [3] 5.01 µM | Potency [11] 2.51 µM | Potency [10] 1.58 µM

Cc1cc(SCC(=O)c2ccc(Br)cc2)cc(C)[o+]1
inactive: Potency [1] > 11.4 µM | activity change, negative = inhibition [2] -6.95% | activity change, negative = inhibition [4] 27.1% | Potency [5] > 46 µM | Potency [6] > 9.22 µM | Potency [7] | Potency [8] | activation [13] 15.2%
active: Potency [3] 3.98 µM | Potency [12] 2.51 µM

Cc1ccc(C)c(C(=N)c2ccccc2Cc2ccccc2)c1
inactive: Potency [1] > 11.4 µM | activity change, negative = inhibition [2] 1.26% | activity change, negative = inhibition [3] -6.8% [at 2.29 µM] | activity change, negative = inhibition [4] -12.9% | Potency [5] > 46 µM | Potency [6] > 9.22 µM | Potency [7] | Potency [8] | Potency [9]
active: Potency [11] 3.98 µM

[O-][n+]1c(CN2CCCCC2)nc2cccc3c2c1-c1ccccc1-3
active: Potency [3] 1.58 µM
inactive: Potency [1] > 11.4 µM | activity change, negative = inhibition [2] -8.04% | activity, negative = inhibition [14] 6.89% | Potency [5] > 46 µM | Potency [6] > 9.22 µM | Potency [7] | Potency [8]

O=C(O)[C@H](Cc1ccc(O)c([N+](=O)[O-])c1)N1C(=O)c2ccccc2C1=O
inactive: Potency [1] > 11.4 µM | activity change, negative = inhibition [2] 0.441% | activity change, negative = inhibition [3] -17.9% [at 2.29 µM] | activity, negative = inhibition [14] 2.16% | Potency [5] > 46 µM | Potency [6] > 9.22 µM | Potency [7]

O=C(O)/C=C\c1c2ccc(=O)c(O)c-2oc2c(O)c(O)ccc12
inactive: Potency [1] > 11.4 µM | activity change, negative = inhibition [2] -8.29% | activity change, negative = inhibition [3] -19.8% [at 2.29 µM] | activity change, negative = inhibition [4] 2.25% | Potency [5] > 46 µM | Potency [6] > 9.22 µM | Potency [8]

O=C(O)CCCCn1ccc(=O)[nH]c1=O
inactive: Potency [1] > 11.4 µM | activity change, negative = inhibition [2] 9.63% | Potency [3] | activity, negative = inhibition [14] 4.56% | Potency [5] > 46 µM | Potency [6] > 9.22 µM | Potency [7] | Potency [8]

O=C1C=CC(=Nc2cccc3c(N=C4C=CC(=O)O4)cccc23)O1
inactive: Potency [1] > 11.4 µM | activity change, negative = inhibition [2] 5.25% | Potency [3] | activity, negative = inhibition [14] -22.4% | Potency [5] > 46 µM | Potency [6] > 9.22 µM | Potency [7] | Potency [8]

COc1ccc2cc1Oc1ccc(cc1)C[C@@H]1c3c(cc(OC)c4c3Oc3cc5c(cc3O4)CCN[C@H]5C2)CCN1C
inactive: Potency [1] > 11.4 µM | activity change, negative = inhibition [2] -4.55% | Potency [3] | activity, negative = inhibition [14] 14.2% | Potency [5] > 46 µM | Potency [6] > 9.22 µM | Potency [7] | Potency [8]

CC1=c2c(oc3cc(O)c(Nc4c(C)cc(O)cc4O)c(C)c23)=CC(=O)C1=Nc1c(C)cc(O)cc1O
active: Potency [3] 3.16 µM | Potency [12] 3.16 µM | Potency [10] 3.16 µM
inactive: Potency [1] > 11.4 µM | activity change, negative = inhibition [2] -6.5% | activity change, negative = inhibition [4] -22.3% | Potency [5] > 46 µM | Potency [6] > 9.22 µM | Potency [8]

C[N+](C)(C)c1ncnc2c1ncn2[C@@H]1CCCCO1
inactive: Potency [1] > 11.4 µM | activity change, negative = inhibition [2] 10.7% | activity change, negative = inhibition [3] 2.3% [at 2.29 µM] | activity change, negative = inhibition [4] 5.08% | Potency [6] > 9.22 µM | Potency [7] | Potency [8] | Potency [10]

N/N=C1/CC(=O)NC(=O)N1
active: Potency [3] 0.631 µM
inactive: Potency [1] > 11.4 µM | activity change, negative = inhibition [2] 2.16% | activity, negative = inhibition [14] -13% | Potency [5] > 46 µM | Potency [6] > 9.22 µM | Potency [7] | Potency [8]
